For five compounds, Potency results are on record in PubChem BioAssay (NCATS).

Inconclusive results are not listed. Calls of active or inactive are those of the source. Calls come from the whole dose curve; as a rule, active = well fitted cell-killing curve with a large enough effect; inconclusive = small, poorly fitted or top-dose-only effect; inactive = no such curve, though single readings can be large or run the other way.
Potency is the fitted concentration of half-maximal effect.

The assay can be described thus: qHTS of pediatric cancer cell lines to identify multiple opportunities for drug repurposing: Confirmatory screen for Rh41 cells (AID 1347123).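 Note: 48 h compound exposure; nearly all actives have a fitted effect of over 60% in size.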 The note with it: Rh41 rhabdomyosarcoma cells, viability/cytotoxicity qHTS; series mostly up to 45.9 µM. An outline of the steps:
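Cells (500-1,000/well) in growth media were settled 5 h at 37 degrees C, then given compounds for 48 h. Viability was read as CellTiter-Glo luminescence. Primary runs used MIPE at 11 points (0.78 nM-46 µM) and NPC at 8 points (0.59 nM-46 µM); follow-ups used 11 points.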
As for `CN/C(=C\[N+](=O)[O-])NCCSCc1ccc(CN(C)C)o1`, the Potency result was “inactive”.
For `CN1C[C@H](C(=O)N[C@]2(C)O[C@@]3(O)[C@@H]4CCCN4C(=O)[C@H](Cc4ccccc4)N3C2=O)C[C@@H]2c3cccc4[nH]cc(c34)C[C@H]21` the value was 3.29 µM (active); for `C[n+]1cc2c3c(ccc2c2ccc4cc5c(cc4c21)OCO5)OCO3`, 2.29 µM (active); for `Nc1nc(N)c2nc(-c3ccccc3)c(N)nc2n1`, “inactive”.
For `C[C@]12CC[C@@H]3c4ccc(O)cc4C[C@@H](CCCCCCCCCS(=O)CCCC(F)(F)C(F)(F)F)[C@H]3[C@@H]1CC[C@@H]2O` (stereo not given in full) the value was 8.27 µM (active).
